In the library only some 18% were active in any assay of this set; here they are far more common.
DT40 TDP1 no CPT: qHTS for Inhibitors of human tyrosyl-DNA phosphodiesterase 1 (TDP1): qHTS in cells in absence of CPT. DT40 Tdp1-/- hTDP1 cells, no CPT, ATP luminescence, 48 h. Potency, µM (highest dose often 46.2 µM), for the others: at the top dose activity change, negative = growth inhibition, actives largely listed as inhibitors. 420,000 compounds, 15% hits; further: potency means the concentration at half of the fitted maximal effect; nearly all actives have a fitted effect of over 55% in size
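Chicken DT40 Tdp1-/- cells complemented with human TDP1, screened without camptothecin (DMSO vehicle only), 400 cells/well. Compounds pin-transferred, cells incubated at 37 °C for at least 48 hr. Growth read as ATP-dependent luminescence (CellTiter-Glo, 30 min at RT).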
IL1B secr inh: inhibitors of inflammasome signaling (IL-1 beta secretion) | activity change, % at 57.5 µM | 360,000 compounds, 4.7% hits | THP-1 LPS/ATP IL-1B secretion, AlphaLISA, 16 h; active compounds read low; in the data active means activity change below about -50%; inconclusive means mostly about -30% to -49%
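THP-1 cells pretreated 1 hr with compounds (up to 57.5 uM final), then stimulated with LPS (250 ng/mL final) plus ATP (1.25 mM final); secreted IL-1B measured by AlphaLISA after 16 hr, decreased signal indicating inhibition.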
TDP1 inh: TDP1 (human) enzyme inhibition; recombinant TDP1, AlphaScreen DNA substrate cleavage; AID 485290; Potency, µM (top dose mostly 130 µM), without a hit: at the highest dose activity change, negative = inhibition, actives largely listed as inhibitors; 350,000 compounds, 0.28% hits; further: potency means the concentration at half of the fitted maximal effect; nearly all actives have a fitted effect of over 40% in size
Target sequence (Q9NUW8 whole entry, looked up): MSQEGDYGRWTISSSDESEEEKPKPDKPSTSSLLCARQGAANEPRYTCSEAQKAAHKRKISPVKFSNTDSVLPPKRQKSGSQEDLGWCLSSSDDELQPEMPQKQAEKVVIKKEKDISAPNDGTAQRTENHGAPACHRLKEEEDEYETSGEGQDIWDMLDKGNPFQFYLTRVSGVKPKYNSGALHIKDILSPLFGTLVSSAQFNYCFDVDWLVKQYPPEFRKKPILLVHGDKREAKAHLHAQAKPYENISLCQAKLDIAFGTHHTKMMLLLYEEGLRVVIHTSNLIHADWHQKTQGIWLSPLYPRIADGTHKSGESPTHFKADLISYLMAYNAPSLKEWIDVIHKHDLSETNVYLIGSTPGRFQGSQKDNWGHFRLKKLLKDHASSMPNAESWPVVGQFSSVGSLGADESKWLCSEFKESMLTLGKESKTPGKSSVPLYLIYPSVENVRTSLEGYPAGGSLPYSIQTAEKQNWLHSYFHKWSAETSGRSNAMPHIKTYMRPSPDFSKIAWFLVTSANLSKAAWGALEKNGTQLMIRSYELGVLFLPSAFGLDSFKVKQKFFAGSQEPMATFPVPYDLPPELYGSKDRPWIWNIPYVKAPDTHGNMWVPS
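Here, a 5' biotin and 3' phosphotyrosine-FITC DNA oligonucleotide reports Tdp1 activity: intact substrate bridges AlphaScreen beads, while cleavage leaves a 3' phosphate and drops signal. All incubations at room temperature.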
TDP1 cell CPT: DT40-hTDP1 cell growth loss with CPT | chicken DT40 Tdp1-/-;hTDP1 cells + 20 nM CPT, ATP luminescence, 48 h | Potency, µM (top dose mostly 46.2 µM), inactives show top-dose activity change, negative = growth inhibition, most hits filed as inhibitors | 420,000 compounds, 12% hits; further: potency means the concentration at half of the fitted maximal effect; nearly all actives have a fitted effect of over 55% in size
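Cell growth measured by CellTiter-Glo luminescence after a minimum 48 h, 37 C compound exposure with 20 nM CPT in Tdp1-knockout DT40 cells stably expressing hTDP1, seeded 400/well; qHTS titration format.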
Six1-Eya2 blk: Six1/Eya2 interaction inhibition; Q15475+O00167; AlphaScreen GST-Six1/His-Eya2 binding, biochemical; active compounds read low; activity change, % (no concentration beside the values); 360,000 compounds, 0.56% hits; in the data active means activity change below about -65%; inconclusive means mostly about -30% to -63%
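Homogeneous AlphaScreen proximity assay pairing GST-Six1 with His-tagged Eya2 (added as 5X mix: 250 nM and 500 nM) in 50 mM Tris pH 8.0, 300 mM NaCl, 1 mM TCEP. Glutathione donor and nickel acceptor beads; 1 h, 37 °C, dark.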
CtBP-E1A inh: CtBP/E1A binding inhibition. 340,000 compounds, 0.49% hits. AlphaScreen GST-E1A/His-CtBP binding, 1536-well; active compounds read low. activity change, % (test concentration not listed). AID 651724; in the data active means activity change below about -65%; inconclusive means mostly about -30% to -63%
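GST-E1A and His-tagged CtBP (125 nM each as 5X stock) were preincubated with pin-transferred compound for 2 h at 37 °C in the dark, then glutathione donor and nickel acceptor beads were added for 1 h before AlphaScreen reading.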
* hit, by the source's call; ? = inconclusive; · = no result given; [ ] = dose if it differs, or a comment. Unless noted, the call rests on the fitted dose curve; in most records, active means well fitted curve in the direction sought with a large enough effect; inconclusive means small, poorly fitted or top-dose-only effect, or another doubt; inactive means no such curve, though single readings can be large; an effect the other way counts as inactive or inconclusive. On the % scale 0 is the no-effect control and ±100 the full control effect.

SMILES	DT40 TDP1 no CPT	IL1B secr inh	TDP1 inh	TDP1 cell CPT	Six1-Eya2 blk	CtBP-E1A inh
CCOc1cc(/C=N/NC(=S)Nc2ccccc2C(F)(F)F)ccc1OCC(=O)N1CCOCC1	8.2µM*	-17	-11%	5.8µM*	-6	-19
CC(C)CNc1ncnc2onc(-c3ccc(Cl)cc3)c12	-25%	·	4%	-27%	·	·
COc1ccc(/C=N/NC(=S)Nc2cc(S(=O)(=O)N3CCOCC3)ccc2N2CCOCC2)cc1O	?	0	8%	9.2µM*	-10	2
Cc1cc(=O)oc2c3c(cc(OCC(=O)N4CCC[C@H]4C(=O)O)c12)OC(C)(C)CC3	-4%	11	·	-7%	-71*	?
O=C(COC(=O)c1ccc(S(=O)(=O)N2CCOCC2)cc1)NC1CCCC1	0%	7	-2%	2%	7	0
Cc1ccc(S(=O)(=O)NN2C(=O)/C(=C/c3ccc(C(=O)O)cc3)SC2=S)cc1	4%	-1	·	34%	-14	0
Cc1ccccc1OCCn1cc(C=O)c2ccccc21	-37%	-53*	5%	?	-22	-3
Cc1ccc(NC(=O)CSCC(=O)Nc2ccc(N3CCOCC3)c(Cl)c2)cc1	-30%	-10	5%	-27%	-4	0
COc1ccc(Nc2cc(C(=O)NCc3ccco3)c3ccccc3n2)cc1	·	·	-2%	·	·	·
COc1ccc(-c2noc(CCC(=O)N3CCN(c4cccc(OC)c4)CC3)n2)cc1	16µM*	-18	2%[56.1 µM]	?	-13	-11
CC1CN(C(=O)CN2C(=O)c3ccccc3C2=O)CC(C)O1 (stereo unspecified)	?	10	6%	-9%	9	1
COc1ccc(C)cc1NC(=O)CCC(=O)Nc1ccc2nc(N3CCN(C)CC3)cc(C)c2c1	?	-2	9%	?	-9	3
CN(Cc1ccccc1)C(=O)c1cccc(NC(=O)c2ccco2)c1	-10%	30	2%	1%	-8	-1
CCCCC[C@@H](C)N1C[C@H](COCc2ccccc2)Oc2cc(N3CCC[C@@H]3CO)ccc2S1(=O)=O	18µM*	-27	·	?	-11	-1
COc1ccc(-n2cnc3cc(NC(=O)c4ccco4)ccc32)cc1	-27%	-24	11%	?	-7	-3
COc1cccc(C(C(=O)NC2CCCC2)N(CCC(C)C)C(=O)CCC(=O)Nc2cc(C)on2)c1 (stereo unspecified)	?	-21	·	?	3	6
COC(=O)c1c(NC(=O)COc2ccc(C(C)C)cc2)sc2c1CCCC2	23µM*	·	5%[12.3 µM]	?	·	·
COc1ccc(Br)cc1-c1nc(CCl)cs1	15µM*	-3	5%	13µM*	0	·
O=C(Nc1ccccc1)c1sccc1Oc1ccc([N+](=O)[O-])cc1F	21µM*	-11	8%	21µM*	?	?
Cn1c(SCC(=O)N/N=C/c2ccc([N+](=O)[O-])s2)nnc1-c1ccc(Cl)cc1	21µM*	?	3%	13µM*	-8	-5
CN(CCc1ccc(Cl)c(Cl)c1)C[C@@H](O)COc1ccc(NS(C)(=O)=O)cc1	24µM*	·	-2%	?	·	·
CC(=O)c1ccc(N2CCN(c3ncnc4c3cnn4C)CC2)cc1	8.2µM*	·	5%	?	·	·
CCOC(=O)c1ccc(N2CCN(c3cc(C)ccc3C)CC2)c(NC(=O)Nc2ccccc2)c1	2.9µM*	·	-3%	5.8µM*	·	·
Fc1ccc(C2=CC(c3ccc(Br)o3)n3ncnc3N2)cc1 (stereo unspecified)	?	-8	6%	?	1	-1

Assay outcomes: PubChem BioAssay, National Center for Advancing Translational Sciences (NCATS)
